# In PubChem BioAssay:
# “And” between values parts separate entries of the source, which are not always exact repeats. Equal entries are not always repeated. More than one record can exist for a structure, and the calls need not agree. The source made the active and inactive calls.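 How the source made its calls, unless noted: active means inhibition at or above 50% relative to wild type and mutant plate controls; inactive means inhibition below 50%.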
# How the values were obtained:
# [1] = inhibitors of TNFa-induced NFkB p65 translocation, primary screen, imaging, HUVEC, MLSMR starter and 10KST1 sets (AID 438;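 active means inhibition above 20% together with a positive visual image hit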;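 further: compound added about 3h40 before a 20 min TNFalpha stimulation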;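 on inhibition: signal is the nuclear over cytoplasmic p65 intensity ratio per well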); conditions: HUVEC TNFa-induced p65 nuclear translocation; cell count: measured here: nuclei count (cytotoxicity indicator), at 2.08 µM unless noted; inhibition: at 2 µM, stronger effect = higher value unless noted
# [2] = reduction of polyQ htt aggregates in cells – imaging, exon1htt(103Q)mCFP cells, high-content imaging, primary screen (AID 483;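 active means visual image review flags a hit and inhibition of aggregation exceeds 20%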;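 further: compound exposure lasted 3 days before fixation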;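 on nuclei count: percent of the per-plate median nuclei count of sample wells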); conditions: exon1htt(103Q)mCFP cell line, aggregate imaging, at 2 µM; inhibition of aggregation: stronger effect = higher value; nuclei count: measured here: cell count, toxicity
# [3] = endothelial E-selectin expression blockers – imaging, HUVEC, immunofluorescence, MLSMR starter and 10KST1 sets, primary screen (AID 487;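 active means visually confirmed hit in the image check and inhibition above 20%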;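 on inhibition: signal is fraction of cell area covered by stained E-selectin grains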;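 on nuclei count: 100% = median nuclei count of all wells on the same plate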); conditions: HUVEC TNFalpha-induced E-selectin immunofluorescence imaging, at 2 µM; inhibition: stronger effect = higher value; nuclei count: measured here: cell number, toxicity
# [4] = Primary imaging screen for DUSP6 inhibitors that restore phospho-Erk in transfected HeLa cells, chemical complementation (AID 609;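 active means compounds giving at least 50% inhibition in the cell-based MKP-3 phosphatase rescue imaging test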;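 on inhibition: phospho-Erk level distribution per well compared with pooled transfected vehicle control wells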); conditions: HeLa MKP-3 transfected, phospho-Erk imaging KS statistic, at 10 µM
# [5] = molecular target: Dual specificity protein phosphatase 6 (Homo sapiens) (UniProt Q16828); assay: as above; conditions: HeLa MKP-3 transfected, phospho-Erk imaging KS statistic, at 10 µM, stronger effect = higher value
# Chain of Dual specificity protein phosphatase 6 (Homo sapiens) (Q16828 whole entry, looked up): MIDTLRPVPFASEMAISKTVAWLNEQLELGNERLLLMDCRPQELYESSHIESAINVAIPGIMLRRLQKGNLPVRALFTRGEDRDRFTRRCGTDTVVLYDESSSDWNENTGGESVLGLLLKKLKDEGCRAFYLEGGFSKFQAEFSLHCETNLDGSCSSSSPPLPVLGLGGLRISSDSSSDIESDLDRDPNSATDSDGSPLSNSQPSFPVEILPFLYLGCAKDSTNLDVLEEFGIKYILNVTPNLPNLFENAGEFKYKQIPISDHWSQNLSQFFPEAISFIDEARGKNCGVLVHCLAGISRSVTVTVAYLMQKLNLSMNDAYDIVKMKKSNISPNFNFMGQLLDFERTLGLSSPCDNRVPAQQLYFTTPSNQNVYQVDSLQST
# [6] = molecular target: Voltage-gated potassium channel subunit beta-2 (Rattus norvegicus) (UniProt P62483); assay: inhibitors of rat Kvbeta2 reductase activity – biochemical, NADPH fluorescence, primary screen (AID 622;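 active means fluorescence slope higher than the sample average by over 3 SD, cut at about -0.22 in these data, passing the limit was not always enough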;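 further: slope of raw intensity against log time taken from 70 to 1610 s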); conditions: recombinant KvBeta, 4-cyanobenzaldehyde reduction, at 10 µM, stronger effect = higher value
# Chain of Voltage-gated potassium channel subunit beta-2 (Rattus norvegicus) (P62483 whole entry, looked up): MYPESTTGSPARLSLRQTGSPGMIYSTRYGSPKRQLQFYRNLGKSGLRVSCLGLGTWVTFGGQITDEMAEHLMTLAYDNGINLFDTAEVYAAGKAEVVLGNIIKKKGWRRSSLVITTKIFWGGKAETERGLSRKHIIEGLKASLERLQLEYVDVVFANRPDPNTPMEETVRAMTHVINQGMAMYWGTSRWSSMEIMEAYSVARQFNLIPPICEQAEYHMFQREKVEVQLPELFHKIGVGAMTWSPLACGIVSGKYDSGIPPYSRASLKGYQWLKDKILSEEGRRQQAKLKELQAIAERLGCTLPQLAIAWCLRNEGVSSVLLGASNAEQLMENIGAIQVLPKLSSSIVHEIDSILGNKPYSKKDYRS
# [7] = molecular target: Voltage-gated potassium channel subunit beta-2 (Rattus norvegicus) (UniProt P62483); assay: enhancers of rat Kvbeta2 NADPH turnover – biochemical, NADPH fluorescence, primary screen (AID 623;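 active means NADPH fluorescence slope more negative than the mean of all samples by about 3 SD, 99.7% confidence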;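 further: fluorescence intensity change per second fitted from 20 to 320 s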); conditions: Recombinant KvBeta, NADPH fluorescence decrease slope, 10 min; at 10 µM; stronger effect = lower value
# [8] = molecular target: Alpha-2C adrenergic receptor (Homo sapiens) (UniProt P18825); assay: compounds altering alpha2C-coupled GIRK flux – cell-based, HEK293 alpha2C/GIRK1/2, thallium flux, primary screen (AID 624;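 active means fluorescence slope after compound addition differing from the mean of all screened samples at 99.7% confidence, in either direction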;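 further: slope of fluorescence ratio to pre-addition baseline per second over 15 to 24 s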); conditions: thallium flux BTC fluorescence, at 10 µM, actives lie on both sides
# Chain of Alpha-2C adrenergic receptor (Homo sapiens) (P18825 whole entry, looked up): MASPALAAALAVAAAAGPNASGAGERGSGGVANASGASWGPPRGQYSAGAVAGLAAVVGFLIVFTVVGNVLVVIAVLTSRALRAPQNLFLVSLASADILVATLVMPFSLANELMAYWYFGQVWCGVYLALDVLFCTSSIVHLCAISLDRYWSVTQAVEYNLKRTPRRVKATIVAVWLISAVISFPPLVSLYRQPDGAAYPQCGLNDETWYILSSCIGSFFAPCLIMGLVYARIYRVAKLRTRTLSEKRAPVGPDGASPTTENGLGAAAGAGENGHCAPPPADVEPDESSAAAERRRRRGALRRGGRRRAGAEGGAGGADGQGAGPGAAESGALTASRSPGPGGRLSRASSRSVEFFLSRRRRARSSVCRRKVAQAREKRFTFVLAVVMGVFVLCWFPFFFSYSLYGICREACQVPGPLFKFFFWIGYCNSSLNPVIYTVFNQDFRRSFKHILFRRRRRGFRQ
# [9] = inhibitors of larval lipid processing in zebrafish, primary screen, whole organism, PED6 fluorescence, gall bladder and intestine (AID 686;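 active means a full or partial loss of lipid-probe fluorescence in the fish gall bladder, intestine or both, judged by eye; inactive means no fluorescence loss, or compound toxic to the fish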;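 further: larvae 5 to 7 days old with five fish per well; signal comes from phospholipase A2 cleavage of quenched PED6 carried via bile; overnight exposure to compound and PED6 before scoring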); conditions: Zebrafish larvae PED6 lipid processing, fluorescence scoring
# [10] = loss of swimming-algae plug formation – whole organism, Chlamydomonas reinhardtii, WT vs cilia-less mutant, absorbance, 96-well, primary screen (AID 463189); conditions: Chlamydomonas reinhardtii gravitaxis, OD600 absorbance, 2 days; at 10 µM; stronger effect = higher value;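 further: 0% = wild type cc124 cells in DMSO and 100% = ciliumless bld1 mutant cells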
# [11] = blockers of RIG-like receptor reporter activation – cell-based, Sendai virus stimulus, luciferase, 10K MLSCN set, TLR/RLR signaling modifier project, primary screen (AID 602276;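 active means inhibition at or above 50% at 10 µM; inactive means inhibition below 50%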;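 further: firefly luciferase from ISG56 promoter only with Renilla not read in this screen; 0% = Sendai virus plus DMSO and 100% = medium plus DMSO without virus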); conditions: HEK293 RL24 IRF3 luciferase reporter, at 10 µM, stronger effect = higher value
# [12] = TLR3 IRF3 reporter activation blockers – cell-based, poly I:C stimulus, luciferase, 10K MLSCN set, primary screen (AID 602277;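 active means inhibition of the reporter signal at or above 50%; inactive means inhibition below 50%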); conditions: HEK293-TLR3 RL24 IRF3 luciferase reporter, at 10 µM, stronger effect = higher value
# [13] = molecular target: Muscarinic acetylcholine receptor M4 (Homo sapiens) (UniProt P08173); assay: M4-linked GIRK flux change, two-sided – cell-based, HEK293 M4/GIRK, thallium flux, BTC-AM, M4 allosteric agonist project, primary screen (AID 625;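 active means fluorescence slope after compound addition differing from the mean of all tested samples at 99.7% confidence, mostly higher but some lower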;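 further: thallium influx through GIRK channels coupled to M4 in HEK293 cells with BTC-AM dye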); conditions: at 10 µM, actives lie on both sides
# Chain of Muscarinic acetylcholine receptor M4 (Homo sapiens) (P08173 whole entry, looked up): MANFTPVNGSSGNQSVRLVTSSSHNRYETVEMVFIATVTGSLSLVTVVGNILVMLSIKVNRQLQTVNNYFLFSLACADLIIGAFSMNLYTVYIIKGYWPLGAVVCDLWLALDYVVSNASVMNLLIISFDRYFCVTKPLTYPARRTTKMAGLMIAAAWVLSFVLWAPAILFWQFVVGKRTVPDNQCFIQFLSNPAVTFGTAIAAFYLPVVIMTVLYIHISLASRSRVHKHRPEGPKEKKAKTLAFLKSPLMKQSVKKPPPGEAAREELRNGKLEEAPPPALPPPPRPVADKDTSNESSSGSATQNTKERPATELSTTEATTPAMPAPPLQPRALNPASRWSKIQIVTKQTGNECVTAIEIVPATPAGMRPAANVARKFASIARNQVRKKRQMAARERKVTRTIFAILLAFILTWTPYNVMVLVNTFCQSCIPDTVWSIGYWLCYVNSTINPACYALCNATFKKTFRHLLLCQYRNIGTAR
# [14] = measured here: cell density z-score
# [15] = measured here: nuclear c-Myc green intensity z-score
# [16] = measured here: nuclear pErk red intensity z-score, stronger effect = higher value
SMILES,cell count [1],inhibition [1],inhibition of aggregation [2],nuclei count [2] [%],inhibition [3],nuclei count [3] [%],"z-score [4, 14]","z-score [4, 15]","z-score [4, 16]",inhibition [5],fluorescence slope [6],NADPH fluorescence slope [7],slope [8],outcome [9],inhibition [10],inhibition [11],inhibition [12],fluorescence slope [13]
CN1C[C@H](CNC(=O)OCc2ccccc2)C[C@@H]2c3cccc4c3c(cn4C)C[C@H]21,603,2.7% (inactive),-59.5% (inactive),111,-32.3% (inactive),110,-0.59,-0.701,1.38,1.38% (inactive),-0.508 (inactive),-3.6e-06 (inactive),0.0041 (inactive),inactive,0.679% (inactive) and 168% (active),1.55% (inactive),23.4% (inactive),–
CC(C)C(=O)N1CCN(CCN=Cc2c(O)n(C)c(=O)n(C)c2=O)CC1,517,-3.1% (inactive),-28.7% (inactive),138,-78.2% (inactive),112,0.289,-1.08,0.644,1.9e-07% (inactive),-0.5 (inactive),-3.4e-05 (inactive),0.00563 (inactive),inactive,33.6% (inactive),-6.82% (inactive),-2.86% (inactive),–
CC(=O)[C@@]1(O)CC[C@H]2[C@@H]3CC=C4C[C@@H](O)CC[C@]4(C)[C@H]3CC[C@@]21C,618,-10.4% (inactive),4% (inactive),99.3,-57.3% (inactive),129,-0.0512,-0.687,-0.36,7.39% (inactive),-0.451 (inactive),-5.3e-05 (inactive),0.00537 (inactive),inactive,-4.89% (inactive),9% (inactive),26.8% (inactive),–
NCCc1ccc(O)cc1,431,6% (inactive),11.4% (inactive),95.7,22.3% (inactive),92.7,–,–,–,–,-0.573 (inactive),-7e-05 (inactive),–,–,7.08% (inactive),12.8% (inactive),19% (inactive),0.00467 (inactive)
CC(C)N(CCC(C(N)=O)(c1ccccc1)c1ccccn1)C(C)C (centres undefined),539,-8.5% (inactive),-2.7% (inactive),104,-22.4% (inactive),106,-0.772,0.954,0.768,9.37% (inactive),-0.515 (inactive),-7.6e-05 (inactive),0.00456 (inactive),inactive,1.35% (inactive) and 4.32% (inactive) and 26.6% (inactive),6.44% (inactive),34% (inactive),–
C[C@H]1CCCC(=O)CCCCCc2cc(O)cc(O)c2C(=O)O1,593,-6.9% (inactive),2.6% (inactive),82.4,-84.5% (inactive),116,1.09,-0.366,-0.0362,29.1% (inactive),-0.439 (inactive),2.4e-05 (inactive),0.00367 (inactive),inactive,-7.02% (inactive),-0.827% (inactive),16.9% (inactive),–
C[C@@]1(CO)[C@H](O)CC[C@@]2(C)[C@H]1CC[C@H]1C[C@@H]3C[C@@]12CC[C@]3(O)CO,629,-4.1% (inactive),-9.1% (inactive),9.1,-34.7% (inactive),113,0.71,-0.0811,-0.673,1.48% (inactive),-0.469 (inactive),-5.6e-05 (inactive),0.00555 (inactive),inactive,-7.52% (inactive),-34.2% (inactive),49.2% (inactive),–
CN1CCC(OC(=O)C2c3ccccc3Oc3ccccc32)CC1,593,-3.3% (inactive),-33.4% (inactive),104,-38.4% (inactive),143,-1.82,0.811,-0.439,-3.5% (inactive),-0.316 (inactive),1.2e-05 (inactive),0.0042 (inactive),inactive,11.4% (inactive),7.89% (inactive),12.3% (inactive),–
O=c1[nH]c(=O)n(Cc2ccccc2)c(O)c1C=NCCN1CCOCC1,639,-25.9% (inactive),–,–,-59.7% (inactive),156,0.666,-2.11,2.73,2.71% (inactive),-0.393 (inactive),-1.2e-06 (inactive),0.00558 (inactive),inactive,0.831% (inactive),–,–,–
O=c1[nH]c2ccccc2n1C1CCN(CCCC(c2ccc(F)cc2)c2ccc(F)cc2)CC1,544,-2.2% (inactive),–,–,-26.6% (inactive),108,-0.698,0.151,-0.248,5.42% (inactive),-0.556 (inactive),-6.4e-05 (inactive),0.00493 (inactive),inactive,-5.72% (inactive) and -16.1% (inactive),18.5% (inactive),10.5% (inactive),–
